PubChem BioAssay AID1985 (Southern Research Specialized Biocontainment Screening …, 2009)
The campaign covered roughly 2,300 compounds. About 1,000 (43%) were called active. So high a share suggests a set chosen from earlier hits. The list shows a part of the results. Potency and affinity values are given separately. Unmarked numbers belong to inactive results. The rule behind the calls is not given here.

experiment: PhoP regulon inhibitor project modified counter assay, GFP fluorescence readout, dose response (AID 1985); details: S. Typhi, 4 h; series mostly up to 150 µM; inhibition: at the top concentration

Q: For Cc1c(C(=O)Nc2ccncc2)sc2nc(-c3ccc(F)cc3)cn12, which “inhibition” value is on record?
A: The value was 5.26%.

Q: Which “inhibition” value does the source give for Clc1ccc(CNCc2cccs2)cc1Cl here?
A: Its value is -13.4%.

Q: For COc1ccccc1CNC(=O)COC(=O)CCC(=O)c1cccs1, which “inhibition” value is on record?
A: Its value is 11.2%.

Q: Which “inhibition” value does the source give for COc1cccc(CNc2nn[nH]n2)c1OC here?
A: Its value is 5.63%.

Q: For Fc1ccc(NC(=S)NCc2ccccc2Cl)cc1, which “inhibition” value is on record?
A: Its value is 9.03%.

Q: Which “inhibition” value does the source give for Fc1ccccc1CSc1ccc(-c2ccco2)nn1 here?
A: Its value is 2.22%.

Q: Which “inhibition” value does the source give for O=C(O)CCSCc1ccccc1F here?
A: Its value is 12%.

Q: With COc1ccc2[nH]cc(CC(=O)O)c2c1 as the compound, how does the “inhibition” value read?
A: The value was -1.77%.

Q: Which “inhibition” value does the source give for COc1ccc(C2=NN3C(C2)c2ccccc2OC3c2cccs2)cc1 (stereo not drawn) here?
A: Its value is 9.41%.

Q: For O=C(CSc1cccc2cccnc12)Nc1ccc(S(=O)(=O)N2CCOCC2)cc1, which “inhibition” value is on record?
A: The value was 20.2%.

Q: With O=C(O)COc1ccccc1/C=N/NC(=O)c1cccc(S(=O)(=O)N2CCOCC2)c1 as the compound, how does the “inhibition” value read?
A: The value was 28%.

Q: With Cn1c(-c2ccc(Cl)cc2)cnc1N as the compound, how does the “inhibition” value read?
A: The value was -30.5%.

Q: For O=[N+]([O-])c1ccc(-c2cnc(NO)nc2)cc1, which “inhibition” value is on record?
A: Its value is 20.5%.

Q: For COc1cccc(C(=O)N(CN2CCCC2=O)c2cc(C)on2)c1, which “inhibition” value is on record?
A: The value was -12.3%.

Q: With N#Cc1ccc(C2=NC(C(F)(F)F)(C(F)(F)F)c3c(n(Cc4ccco4)c(=O)[nH]c3=O)N2)cc1 as the compound, how does the “inhibition” value read?
A: Its value is -13.8%.

Q: Which “inhibition” value does the source give for COc1ccc(NC(=O)C2CCCN(C(=O)NC3CCCCC3)C2)cc1OC (stereo not drawn) here?
A: The value was -14.7%.

Q: Which “inhibition” value does the source give for Cc1ccc(S(=O)(=O)NCC(=O)OCN2C(=O)c3ccccc3C2=O)cc1 here?
A: Its value is -33.3%.

Q: With CCN1CCN(c2nc3ccccc3nc2C(C#N)S(=O)(=O)c2ccc(C)cc2)CC1 (stereo not drawn) as the compound, how does the “inhibition” value read?
A: The value was 1.64%.

Q: Which “inhibition” value does the source give for COc1ccc(-c2cc(=NCC(=O)O)c3ccccc3o2)cc1 here?
A: The value was 7.24%.

Q: Which “inhibition” value does the source give for CCOC(=O)C(NC(C)=O)(Nc1cccc(F)c1)C(F)(F)F (stereo not drawn) here?
A: Its value is -16.7%.

Q: For O=C(Nc1cccc(F)c1)NC1CCCCC1, which “inhibition” value is on record?
A: Its value is 31.8%.

Q: For CC(=O)Nc1cccc(NC(=O)Nc2ccc(C)c(Cl)c2)c1, which “inhibition” value is on record?
A: The value was 17.6%.

Q: For Cc1nc(NC2=NCN(CCCN3CCOCC3)CN2)nc2c(C)cccc12, which “inhibition” value is on record?
A: Its value is 18%.
